Assay [1] can be described thus: small molecules captured by biotinylated probe aFSTL3 – biochemical, small-molecule microarray, fluorescence 635/667, stem cell growth factor project, primary screen (AID 1064).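 Note: measures binding of the biotinylated anti-FSTL3 antibody to printed compounds.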 The following applies: higher = more signal.
Assay [2] in a line: binders from COS7 lysate, DM2A8 probe, primary screen, torsin A project, cell lysate, small-molecule microarray, fluorescence 635/667 (AID 1065). The note with it: higher = more signal, COS7 lysate expressing mutant human TOR1A.
The nature of assay [3]: small molecules captured by biotinylated probe aFGF2 – biochemical, small-molecule microarray, fluorescence 635/667, stem cell growth factor project, primary screen (AID 1067).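 Note: measures binding of biotinylated aFGF2 protein to printed compounds on slides; z-score merges feature fluorescence and signal-to-noise across triplicate slides.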 The following applies: higher = more signal.
Assay [4] in a line: small molecules captured by biotinylated probe aFGF10 – biochemical, small-molecule microarray, fluorescence 635/667, stem cell growth factor project, primary screen (AID 1071).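 Note: score merges 667 nm spot intensity and signal to noise from triplicate slides.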 The following applies: higher = more signal.
Assay [5] deals with Neurogenic locus notch homolog protein 2 (Homo sapiens) (UniProt Q04721). Nature of the assay: small molecules binding Notch2 protein – biochemical, small-molecule microarray, 635 nm fluorescence, stem cell growth factors, primary screen (AID 1073). The note with it: higher = more signal.
Neurogenic locus notch homolog protein 2 (Homo sapiens), sequence (Q04721 whole entry, looked up, canonical isoform): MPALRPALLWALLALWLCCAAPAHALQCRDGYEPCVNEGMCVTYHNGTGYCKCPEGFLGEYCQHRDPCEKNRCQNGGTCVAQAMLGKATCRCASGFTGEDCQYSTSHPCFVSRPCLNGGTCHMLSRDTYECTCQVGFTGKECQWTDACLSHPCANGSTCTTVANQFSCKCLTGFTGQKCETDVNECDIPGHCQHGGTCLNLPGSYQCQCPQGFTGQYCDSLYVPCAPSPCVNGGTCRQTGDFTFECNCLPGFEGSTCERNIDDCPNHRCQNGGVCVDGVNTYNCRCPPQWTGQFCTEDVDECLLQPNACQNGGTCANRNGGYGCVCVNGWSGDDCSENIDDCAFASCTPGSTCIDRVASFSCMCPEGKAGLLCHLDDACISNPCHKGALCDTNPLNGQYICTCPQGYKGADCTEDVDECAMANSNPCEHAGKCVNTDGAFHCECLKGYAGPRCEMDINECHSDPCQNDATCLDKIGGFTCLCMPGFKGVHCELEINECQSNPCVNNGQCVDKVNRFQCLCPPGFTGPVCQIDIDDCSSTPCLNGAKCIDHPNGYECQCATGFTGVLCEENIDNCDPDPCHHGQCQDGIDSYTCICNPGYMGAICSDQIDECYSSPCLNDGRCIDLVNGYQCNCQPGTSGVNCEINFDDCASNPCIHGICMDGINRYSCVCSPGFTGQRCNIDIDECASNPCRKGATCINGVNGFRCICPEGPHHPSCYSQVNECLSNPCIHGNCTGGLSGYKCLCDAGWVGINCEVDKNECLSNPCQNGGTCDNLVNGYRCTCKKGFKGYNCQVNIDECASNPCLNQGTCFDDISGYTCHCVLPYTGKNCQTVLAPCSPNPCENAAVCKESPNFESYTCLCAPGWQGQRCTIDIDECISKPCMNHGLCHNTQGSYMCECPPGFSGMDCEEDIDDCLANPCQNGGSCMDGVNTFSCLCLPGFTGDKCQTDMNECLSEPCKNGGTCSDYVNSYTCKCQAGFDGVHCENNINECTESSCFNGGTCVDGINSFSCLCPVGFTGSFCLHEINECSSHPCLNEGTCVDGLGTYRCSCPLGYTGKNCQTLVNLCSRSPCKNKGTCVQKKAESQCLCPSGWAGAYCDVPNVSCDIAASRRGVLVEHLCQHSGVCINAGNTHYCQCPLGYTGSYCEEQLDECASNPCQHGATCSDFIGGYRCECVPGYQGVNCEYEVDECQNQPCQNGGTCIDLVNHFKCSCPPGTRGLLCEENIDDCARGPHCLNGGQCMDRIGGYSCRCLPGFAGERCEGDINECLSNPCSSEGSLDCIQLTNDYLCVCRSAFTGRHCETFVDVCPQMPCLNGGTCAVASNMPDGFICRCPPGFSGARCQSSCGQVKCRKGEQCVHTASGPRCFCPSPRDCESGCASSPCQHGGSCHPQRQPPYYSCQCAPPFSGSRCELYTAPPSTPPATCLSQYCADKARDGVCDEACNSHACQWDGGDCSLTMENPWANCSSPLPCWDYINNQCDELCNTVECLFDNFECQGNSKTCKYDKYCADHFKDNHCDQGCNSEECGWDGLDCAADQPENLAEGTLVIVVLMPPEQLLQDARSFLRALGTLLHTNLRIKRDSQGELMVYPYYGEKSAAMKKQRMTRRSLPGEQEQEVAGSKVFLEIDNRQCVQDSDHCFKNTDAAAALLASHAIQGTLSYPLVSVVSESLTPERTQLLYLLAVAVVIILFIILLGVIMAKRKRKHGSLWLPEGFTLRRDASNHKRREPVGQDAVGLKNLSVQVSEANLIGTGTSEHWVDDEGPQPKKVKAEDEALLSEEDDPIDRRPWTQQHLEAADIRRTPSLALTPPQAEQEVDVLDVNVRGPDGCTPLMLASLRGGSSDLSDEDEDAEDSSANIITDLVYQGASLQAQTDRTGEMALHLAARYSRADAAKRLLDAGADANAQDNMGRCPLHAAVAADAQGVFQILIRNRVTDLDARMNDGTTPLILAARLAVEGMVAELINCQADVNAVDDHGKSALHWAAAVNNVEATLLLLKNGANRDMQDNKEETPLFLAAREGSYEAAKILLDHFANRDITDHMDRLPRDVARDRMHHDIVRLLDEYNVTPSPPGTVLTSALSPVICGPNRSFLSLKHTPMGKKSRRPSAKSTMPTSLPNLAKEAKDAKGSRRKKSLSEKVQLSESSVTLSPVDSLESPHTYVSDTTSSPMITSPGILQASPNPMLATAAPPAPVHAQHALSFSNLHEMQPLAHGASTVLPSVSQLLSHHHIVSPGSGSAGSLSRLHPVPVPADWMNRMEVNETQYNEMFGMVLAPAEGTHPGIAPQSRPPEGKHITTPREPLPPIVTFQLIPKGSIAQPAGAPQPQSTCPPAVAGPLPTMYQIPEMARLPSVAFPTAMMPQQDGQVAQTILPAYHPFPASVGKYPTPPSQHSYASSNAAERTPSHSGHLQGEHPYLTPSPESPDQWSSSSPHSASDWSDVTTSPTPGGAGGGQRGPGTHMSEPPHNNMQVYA
The target of assay [6] is Pro-neuregulin-1, membrane-bound isoform (Homo sapiens) (UniProt Q02297). Nature of the assay: small molecules binding neuregulin-1 protein – biochemical, small-molecule microarray, fluorescence 635/667, psychiatric disease protein project, primary screen (AID 1075).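 Note: score combines 667 nm spot fluorescence with signal to noise.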 The note with it: NRG1 binding, 635 nm fluorescence, higher = more signal.
Pro-neuregulin-1, membrane-bound isoform (Homo sapiens), sequence (Q02297 whole entry, looked up, the tested form may be a part, canonical isoform): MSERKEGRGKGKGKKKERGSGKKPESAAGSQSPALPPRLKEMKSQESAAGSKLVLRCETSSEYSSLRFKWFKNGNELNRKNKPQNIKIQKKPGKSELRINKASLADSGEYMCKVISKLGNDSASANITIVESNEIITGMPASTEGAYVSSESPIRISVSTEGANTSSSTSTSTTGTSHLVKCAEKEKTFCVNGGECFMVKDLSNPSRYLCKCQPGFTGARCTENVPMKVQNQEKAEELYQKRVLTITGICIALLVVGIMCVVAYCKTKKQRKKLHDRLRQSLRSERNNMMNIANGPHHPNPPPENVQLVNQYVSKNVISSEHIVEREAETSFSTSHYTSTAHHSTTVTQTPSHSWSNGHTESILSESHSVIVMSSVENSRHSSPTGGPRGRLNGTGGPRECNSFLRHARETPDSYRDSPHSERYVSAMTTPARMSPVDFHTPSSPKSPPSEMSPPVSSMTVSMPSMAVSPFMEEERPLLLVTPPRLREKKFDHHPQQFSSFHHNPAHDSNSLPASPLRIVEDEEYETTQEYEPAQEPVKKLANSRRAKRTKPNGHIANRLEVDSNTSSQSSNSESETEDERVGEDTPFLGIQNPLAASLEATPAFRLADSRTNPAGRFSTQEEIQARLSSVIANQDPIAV
Assay [7] concerns Neuregulin-1 EGF-like domain. Briefly: small molecules binding NRG1 EGF domain – biochemical, small-molecule microarray, 635 nm fluorescence, primary screen (AID 1081).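 Note: binding of the protein to compounds printed on small-molecule microarray slides.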 The following applies: higher = more signal.
The nature of assay [8]: FRG1 expression reporter modulators in myotubes – cell-based, C2C12 myotubes, firefly/Renilla luciferase, luminescence, FRG1 inhibition for FSHD, primary screen (AID 1084). The following applies: FRG1 promoter luciferase, higher = more signal, called active from +8 up or from −8 down.
Assay [9] is described as follows: small molecules captured by biotinylated probe aFST – biochemical, small-molecule microarray, fluorescence 635/667, stem cell growth factor project, primary screen (AID 1086).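 Note: score merges 667 nm fluorescence with signal-to-noise of each printed compound spot.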 The following applies: higher = more signal.
Assay [10] can be described thus: binders of probe aHhip on microarray, primary screen, stem cell growth factor project, biochemical, small-molecule microarray, fluorescence 635/667 (AID 1087).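 Note: score merges spot fluorescence at 667nm with spot signal to noise ratio.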 The following applies: higher = more signal.

Consider 16 compounds from PubChem BioAssay.

Structures are written as SMILES. Activity calls are given as the source filed them.

Consider `CCN1C(=O)[C@H]2[C@H]3[C@H](O)[C@H](O)CC(=NOC[C@@H](C)[C@H](OCc4ccccc4)C(C)C)[C@@H]3CC[C@H]2C1=O`, for which the composite z-score in assay [1] is -0.468; in assay [2], 1.28; in assay [3], -0.128; in [4] it was 0.523; in [5], 0.399; in [6], 1.24. Further, the composite z-score in assay [7] is 0.221; in assay [9], 0.0662; in assay [10], -0.169. Also, the z-score in assay [8] was 0.199 (inactive).
With `COC(=O)[C@H](C)NC(=O)[C@@H](C)CO`, the composite z-score in assay [1] was -0.329; in assay [2], 1.2; in assay [3], -0.116; in assay [4], 0.75; in assay [5], 0.591; in [6], 0.515. In addition, the composite z-score worked out at 1.04 in [7], 0.357 in assay [9] and 0.316 in assay [10]. Besides, in assay [8], the z-score was -0.256 (inactive).
Turning to `CC[C@@H](c1ccccc1)n1c(=O)n2n(c1=O)[C@H]1[C@H](O)[C@@H]3O[C@@H]3C(=NOCC=C(C)CCC=C(C)C)[C@H]1CC2`, the composite z-score was -0.415 in assay [1]; 0.138 in [2]; -0.102 in assay [3]; 0.471 in assay [4]; 0.8 in assay [5]; 0.8 in assay [6]. For the same compound, the composite z-score in assay [7] was 0.89; in assay [9], 0.572; in assay [10], -0.169. Also, in assay [8], the z-score is -0.0545 (inactive).
Take `CN1C(=O)C2C=CC(C(O)c3ccc(I)cc3)N(NC(=O)OC(C)(C)C)C2C1=O` (stereo not given): the composite z-score is 0.108 in assay [1]; -0.0004 in assay [2]; 0.111 in assay [3]; 0.652 in assay [4]; 1.68 in assay [5]; 1.69 in [6]. The composite z-score in [7] is 1.38; in assay [9] it was 1.18; in [10], -0.0994. Moreover, the z-score in assay [8] is -3.23 (inactive).
With `COc1ccc(O[C@H]2C=C[C@@H](c3ccccc3)O[C@@H]2CON=C[C@@H](C)[C@H](OCc2ccccc2)C(C)C)cc1`, the composite z-score was -0.397 in assay [1]; -0.249 in assay [2]; -0.168 in [3]; -0.773 in assay [4]; -0.936 in [5]; -0.744 in [6]. Moreover, the composite z-score in assay [7] is -0.921; in assay [9] it was -0.623; in assay [10] it was -0.602. Besides, in assay [8], the z-score was -1.01 (inactive).
Consider `CCOC(=O)CCN1C(=O)[C@H]2[C@H]3[C@H](O)[C@H](O)CC(=NOC[C@@H](O)COCc4ccco4)[C@H]3CC[C@H]2C1=O`, for which the composite z-score in assay [1] is -0.528; in assay [2], -0.0277; in [3] it was -0.0996; in [4], 0.483; in assay [5], 0.722; in assay [6], 0.035. Moreover, the figures for the composite z-score in [7], in assay [9] and in assay [10] were 0.148, 0.132 and 0.28, respectively. Besides, the z-score in assay [8] is 0.122 (inactive).
Regarding `CC(C)OC(=O)C=C1C[C@@H](c2ccc(C#N)cc2)O[C@@H](c2ccc(C#N)cc2)O1`, the composite z-score in assay [1] is -0.475; in assay [2] it was 0.334; in assay [3] it was 0.235; in [4] it was 1.01; in assay [5], 1.68; in assay [6] it was 1.64. For the same compound, the composite z-score worked out at 1.21 in assay [7], 1.58 in assay [9] and 0.233 in assay [10]. The z-score in assay [8] was 0.0509 (inactive).
On to `CCc1cc2c(nc1CC)CCN(CCC(C)=NOC(C)CN1CCCc3nc(C)c(C)cc31)C2` (stereo not given), for which the composite z-score in assay [1] was found to be 0.271; in [2] it was 1.29; in [3], 0.131; in assay [4] it was 0.16; in assay [5] it was 1.35; in [6], 0.408. Further, the composite z-score in [7] turned out to be 1.17; in [9] it was 1.15; in assay [10], 1.17. Besides, the z-score in assay [8] was 1.04 (inactive).
In the case of `C=CCN1C(=O)[C@]2(O[C@H](CCn3cc(CCO)nn3)[C@@H]([Si](C)(C)c3ccc(OC)cc3)[C@@H]2C)c2cc(N3CCOC3=O)ccc21`, the composite z-score in assay [1] was -0.0415; in assay [2] it was 0.0421; in [3], -0.152; in [4], 0.0622; in [5] it was -0.447; in assay [6], 1.05. The composite z-score was 1.18 in assay [7], -0.414 in assay [9] and -0.261 in assay [10]. In addition, the z-score in [8] was -3.36 (inactive).
Consider `CCN1C(=O)[C@H]2[C@H]3[C@H](O)[C@H](O)CC(=NOCC=C(C)CCC=C(C)C)[C@H]3CC[C@H]2C1=O`, for which the composite z-score in assay [1] is -0.968; in assay [2], 0.689; in [3], -0.117; in [4], 0.923; in [5], 0.698; in assay [6], 0.65. Besides, the composite z-score stood at 1.07 in assay [7], 0.617 in assay [9] and 0.183 in assay [10]. Also, the z-score in assay [8] was -0.454 (inactive).
Regarding `CN(C)c1ccc(C(O)C2C=CC3C(=O)N(c4ccccc4)C(=O)C3N2Nc2ccccc2F)cc1` (stereo not given), the composite z-score is 0.357 in assay [1]; -0.159 in assay [2]; -0.0422 in [3]; 0.208 in assay [4]; 1.46 in assay [5]; 0.86 in assay [6]. Also, the composite z-score in [7] is 1.25; in assay [9], 0.957; in [10] it was -0.212. The z-score in [8] was 3.64 (inactive).
With `CCCNC(=O)[C@@H]1c2ccccc2C(=O)N(Cc2ccccc2Cl)[C@H]1c1ccc(CO)cc1`, the composite z-score in assay [1] is 0.198; in assay [2], 0.274; in [3], 0.0336; in assay [4], 0.633; in assay [5], 1.17; in assay [6] it was 0.963. Besides, the composite z-score in [7] is 1.21; in assay [9], 0.703; in assay [10], -0.216. Further, the z-score in [8] is -1.18 (inactive).
Regarding `CC(=O)OC[C@H]1O[C@H](CCON=C[C@@H](C)[C@H](OCc2ccccc2)C(C)C)C=C[C@@H]1OC(C)=O`, the composite z-score in assay [1] is -0.567; in assay [2], 0.57; in [3], -0.101; in assay [4], 0.114; in assay [5] it was -0.113; in [6], -0.114. Further, the composite z-score was -0.339 in [7], 0.0538 in [9] and 0.312 in [10]. Further, in assay [8], the z-score was 0.447 (inactive).
With `COc1ccc(-c2ccc3c(n2)CCCN3CC(O)CN2CCCc3nc(C)c(C)cc32)cc1` (stereo not given), the composite z-score in assay [1] turned out to be 0.683; in assay [2] it was 1.55; in assay [3], 0.126; in assay [4], 0.961; in assay [5] it was 0.63; in assay [6], 0.641. In addition, the values for the composite z-score in assay [7], in assay [9] and in assay [10] were 0.732, 1.02 and 0.38, respectively. For the same compound, the z-score in assay [8] is 3.33 (inactive).
For `CC(C)C[C@@H]1NC(=O)[C@H]2C[C@@H](C(=O)NCCCCCCN(C)C)[C@@H](c3cccc(OCCO)c3)N2C1=O`, the composite z-score in assay [1] is 0.293; in [2] it was 1.55; in [3], -0.0173; in [4], 0.789; in [5], 0.873; in assay [6], 0.528. Further, the composite z-score in [7] was 0.781; in assay [9], 0.256; in assay [10], -0.156. In addition, the z-score in assay [8] was 3.77 (inactive).
Consider `O=C1C[C@@H](O)[C@@H](O)[C@@H]2[C@@H]3C(=O)N(Cc4ccc5c(c4)OCO5)C(=O)[C@@H]3CC[C@@H]12`, for which the composite z-score was -0.612 in [1]; 0.196 in assay [2]; -0.149 in assay [3]; 0.833 in [4]; 0.651 in [5]; -0.13 in [6]. Besides, the composite z-score in assay [7] was determined as 0.568; in [9], 0.278; in assay [10], 0.065. Also, the z-score in [8] is 0.324 (inactive).
